The list is not random: actives were taken first. Their share in the collection is about 1.4%.
ALOX12 inh: Primary qHTS assay for inhibitors of human arachidonate 12S-lipoxygenase (ALOX12): Round 2; Polyunsaturated fatty acid lipoxygenase ALOX12 (Homo sapiens), P18054; purified 12hLO, xylenol orange hydroperoxide absorbance; Potency, µM (top dose mostly 108 µM), inactives show top-dose activity change, negative = inhibition, usual class: inhibitors; 580,000 tested, 1.1% active; AID 1671190, 2021; further: potency means the concentration at half of the fitted maximal effect; on the % scale 0 is the no-effect control and ±100 the full control effect
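Hydroperoxide product was detected by ferrous iron/xylenol orange as the 573 to 405 nm absorbance ratio. Arachidonic acid at 40 uM (final) was turned over for 30 min at room temperature by 150 nM human 12hLO, pH 7.0 Hepes buffer, after 15 min compound preincubation.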
p53 reactivator: qHTS assay for re-activators of p53 using a Luc reporter; H1299 p53-A138V BP100-luciferase reporter, luminescence, 24 h; Potency, µM (top dose mostly 92.2 µM), for the others: top-dose activity change, positive = activation, most hits filed as activators; 320,000 tested, 0.063% active; AID 504706, 2011; further: potency means the concentration at half of the fitted maximal effect; % of control where 0% means no effect; nearly all actives have a fitted effect of over 45% in size
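p53-null H1299 cells stably carrying temperature-sensitive p53-A138V and a BP100-luciferase reporter were pinned with compounds (4-point, 1:5 series) and held 24 hrs at 37 deg C. Luminescence was read 10 min after detection reagent.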
CCT chaperon mod: High-Throughput Screening for Modulators of Cytosolic Chaperonin Activity; purified chaperonin ATPase assay, HTRF ADP detection, 30 min; activity change, % (concentration not given with the values), hits read low; 360,000 tested, 0.3% active; in the data active means activity change below about -30%; further: on the % scale 0 is the no-effect control and ±100 the full control effect
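TRiC at 40 or 20 nM final (batch-dependent) in 30 mM Tris pH 7.4, 100 mM KCl, 5 mM MgCl2, 1 mM DTT, with compound at single 76 uM and 10 uM ATP, 30 min at 37 deg C. ADP detected by HTRF Transcreener, 665/615 ratio.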
S-ASM inh: Inhibitors of Secretory Acid Sphingomyelinase (S-ASM): qHTS | Sphingomyelin phosphodiesterase (Homo sapiens), P17405 | placental ASM, HMU-PC fluorogenic substrate, 60 min | Potency, µM (titrated, usually from 57.5 µM), inactives show at the top dose activity change, negative = inhibition, most hits filed as inhibitors | 340,000 tested, 0.006% active | AID 504937, 2011; further: potency means the concentration at half of the fitted maximal effect
Target sequence (P17405 47-631 limits assumed): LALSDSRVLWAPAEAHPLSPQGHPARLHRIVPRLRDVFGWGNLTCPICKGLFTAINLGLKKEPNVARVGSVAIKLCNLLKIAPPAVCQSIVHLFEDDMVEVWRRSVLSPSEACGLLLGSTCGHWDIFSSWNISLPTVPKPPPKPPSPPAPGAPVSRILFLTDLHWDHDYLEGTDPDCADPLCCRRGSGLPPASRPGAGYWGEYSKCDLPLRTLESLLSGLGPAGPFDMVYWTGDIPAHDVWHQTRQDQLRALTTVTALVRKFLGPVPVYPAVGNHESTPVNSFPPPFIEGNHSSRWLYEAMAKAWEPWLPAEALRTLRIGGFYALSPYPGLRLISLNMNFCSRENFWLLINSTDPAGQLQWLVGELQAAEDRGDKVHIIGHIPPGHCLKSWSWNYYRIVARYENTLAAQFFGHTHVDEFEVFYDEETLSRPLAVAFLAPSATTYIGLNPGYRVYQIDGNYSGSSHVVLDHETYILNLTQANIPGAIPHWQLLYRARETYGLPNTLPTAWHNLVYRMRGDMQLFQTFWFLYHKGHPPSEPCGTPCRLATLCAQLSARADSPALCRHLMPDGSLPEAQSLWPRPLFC
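Fluorescence read-out (Ex 386 nm, Em 447 nm) after stopping the reaction at pH 10. Enzyme: ASM from human placenta; substrate HMU-PC0, 9 uM final; 60 min, 37 °C. Compound preincubation 10 min, ambient temperature.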
Mm-Cpn inhibitor: Inhibitors of TCP-1 ring complex (TRiC) of Methanococcus maripaludis (MmCpn): qHTS | Chaperonin Mm-Cpn (Methanococcus maripaludis) | purified Mm-Cpn ATPase, ADP Transcreener TR-FRET | Potency, µM (series often up to 76.9 µM), for the others: top-dose activity, negative = inhibition, hits mostly inhibitors | 330,000 tested, 0.031% active | AID 504842, 2011; further: potency means the concentration at half of the fitted maximal effect; on the % scale 0 is the no-effect control and ±100 the full control effect; nearly all actives have a fitted effect of over 80% in size
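TR-FRET (320 nm excitation; 590 and 665 nm emission) reports ADP made from 10 uM ATP by 25 nM enzyme; compounds were preincubated 10 min, reaction run 30 min, both at 37°C.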
PINK1 modulator: A Quantitative High throughput Screen to Identify Chemical Modulators of PINK1 Expression; PINK1 immunofluorescence, high-content cytometry, 24 h; Potency, µM (series often up to 76.6 µM), without a hit: at the top dose activation (PINK1 increase), usual class: activators; 410,000 tested, 0.2% active; active means well fitted activation curve with a large enough effect; inconclusive means small, poorly fitted or top-dose-only effect; cell line not stated here; further: potency means the concentration at half of the fitted maximal effect; % of control where 0% means no effect; nearly all actives have a fitted effect of over 65% in size
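Fluorescence from anti-PINK1 antibody, together with nuclear and cell stains, was scanned on a laser-scanning cytometer. Before staining, stable-line cells were incubated 24 hours with compounds at 5 concentrations; primary antibody 12 h at 10 degrees C.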
The depositor's hits bear a star; i = inactive; ? = inconclusive; / = not tested or not shown; ! = not confirmed by another sample; [ ] = remark or other dose. Unless noted, the call rests on the fitted dose curve; in most records, active means well fitted curve in the direction sought with a large enough effect; inconclusive means small, poorly fitted or top-dose-only effect, or another doubt; inactive means no such curve, though single readings can be large; an effect the other way counts as inactive or inconclusive.

SMILES	ALOX12 inh	p53 reactivator	CCT chaperon mod	S-ASM inh	Mm-Cpn inhibitor	PINK1 modulator
Cc1ccc(OCCNCc2ccccc2)c(C)c1	?	-26%	0	-4%	0%	12%
CC(N)c1cccc(NS(C)(=O)=O)c1 (centres undefined)	-2%	/	/	/	/	/
Cc1ccnc(NC(c2ccccc2F)c2ccc3cccnc3c2O)c1 (centres undefined)	22µM*	/	/	/	/	2%
CCOC(=O)c1c(/N=C/c2cc(OC)cc([N+](=O)[O-])c2O)sc(C)c1C	?	7%	1	-2%	-2%	1%
CN1CCN(c2ncncc2-c2ccccc2Cl)CC1	40µM*	/	/	/	/	-1%
CN(C)CCCNC(=O)c1cc2cc(Cl)ccc2[nH]1	-21%	/	/	/	/	/
CCc1nnc(NC(=O)CSc2nnc(-c3ccccc3O)o2)s1	2%	3%	-56*	3%	2%	1%
NCc1ccc(OCc2ccccc2)cc1	11%	/	/	/	/	/
CC(CC(=O)O)CC(=O)Nc1cc([N+](=O)[O-])ccc1O (centres undefined)	-14%	1%	-2	-1%	-2%	1%
CCc1ccc(-c2cn(C3CCCCC3)c(=S)[nH]2)cc1	20µM*	16%	1	-5%	-5%	1%
O=C(CN1C(=O)/C(=C/c2ccco2)SC1=S)Nc1ccc(O)c(C(=O)O)c1	?	0%	0	6%	-2%	-1%
FC(F)(F)c1ccc(Cl)c(N/N=C/c2ccccc2Cl)c1	35µM*	/	/	/	/	/
O=C(c1c[nH]c2ccccc12)N1CCN(Cc2ccccc2)CC1	-11%	1%	-2	-4%	2%	1%
N#C/C(=C\c1ccccn1)c1nc2ccccc2s1	32µM*	?	0	19%	-4%	?
COC(=O)c1ccc(NC(=O)Nc2ccc([N+](=O)[O-])cc2)cc1	?	0%	-2	-6%	0%	35µM*
CCOc1cccc2c(C)nc(Nc3nc(C)c(Cc4ccc(C)cc4)c(=O)[nH]3)nc12	59%	/	/	/	/	/
Cc1ccc(-c2n[nH]c(=S)n2Cc2ccccc2)cc1	40µM*	1%	-1	-6%	-1%	-11%[38.3 µM]
O=[N+]([O-])c1ccc(NN=Cc2cccc3ccccc23)cc1	-29%	/	0	-1%	/	1%
Cc1cccc(-c2nc(C#N)c(NCc3ccccc3)o2)c1	50µM*	/	/	/	/	/
O=C(NCc1ccc(C(F)(F)F)cc1)C1CCN(S(=O)(=O)/C=C/c2ccccc2)CC1	25%	/	/	/	/	/
O=C(O)CCNc1c(-c2ccc(F)cc2)nc2cnccn12	35µM*	/	/	/	/	/
COC(=O)c1ccc(C2C(C#N)=C(N)Oc3cc(O)ccc32)cc1 (centres undefined)	25µM*	-6%	-1	-9%	0%	3%
CCOC(=O)NC(=O)CSc1nc(C)cc(C(F)(F)F)c1C#N	0%	29%	0	-1%	-1%	-3%
COc1ccc(-c2cc(-c3c(C)noc3C)cc3c2C(=O)N(C)C3)cn1	49%[176 µM]	/	/	/	/	/
CN(C)Cc1cc(C(C)(C)C)c(O)c(C(C)(C)C)c1	0%	25%	0	0%	0%	0%
SMILES	ALOX12 inh	p53 reactivator	CCT chaperon mod	S-ASM inh	Mm-Cpn inhibitor	PINK1 modulator
O=C(COc1ccc2ccc(=O)oc2c1)Nc1ccc(F)c(F)c1F	-1%	/	/	/	/	/
O=S(=O)(Nc1cccc2c1CCCC2)c1ccc(F)c(F)c1	-17%	/	/	/	/	/
Cc1ccc(-c2cc(Nc3ccccc3)nc(C)n2)cc1	7.1µM*	/	/	/	/	/
Fc1ccccc1-c1ccc(-c2nn3c(-c4ccco4)nnc3s2)o1	8.9µM*	/	/	/	/	/
CCc1ccc(OCC(=O)Nc2c(C)ccc3nsnc23)cc1	16%	/	/	/	/	/
N#Cc1c(-c2cccc(Br)c2)cc(-c2ccco2)[nH]c1=O	18µM*	-3%	-1	i	-1%	-1%
O=[N+]([O-])c1ccc(O)c(C(C#Cc2ccccc2)N2CCOCC2)c1 (centres undefined)	6%	25%	0	-6%	-3%	40µM*
O=C(Nc1nc2ccccc2[nH]1)c1cccc([N+](=O)[O-])c1	15%	-3%	-3	-4%	-3%	11%
COc1ccc2[nH]c(CO)cc2c1	25µM*	/	/	/	/	/
Cc1ccc(NC(=O)C2CCCC2)c(Br)c1	0%	/	-2	3%	/	1%
CSc1ccc(NC(=O)CCCc2nc(C(C)C)no2)cc1	0%	/	/	/	/	/
CC(C)CNC(=O)c1ccc(C2Nc3cc(C(F)(F)F)ccc3S(=O)(=O)N2)cc1 (centres undefined)	11%	/	/	/	/	/
Cc1oc(-c2ccccc2F)nc1CN1CCC(C(=O)NCCc2ccccc2)CC1	-13%	/	/	/	/	2%
O=C(OCc1nc2ccccc2s1)C1=NN(C2CCS(=O)(=O)C2)C(=O)CC1 (centres undefined)	21%	/	/	/	/	/
Cc1cc(C)cc(C(=O)NC(=S)Nc2ccc3c(c2)OCCO3)c1	6.3µM*	?	-1	-2%	-3%	0%
Cc1cccc(CNC(=O)CN2C(=O)CN(C(=O)NCc3ccccc3)c3ccccc32)c1	4%	/	/	/	/	/
CCOc1cc(Br)cc(C(c2c(C(=O)O)[nH]c3ccccc23)c2c(C(=O)O)[nH]c3ccccc23)c1O	5.6µM*	/	-1	-8%	-1%	22%
O=C(O)CCC(=O)Nc1sc2c(c1C(=O)Nc1ccccc1)CCCCC2	14µM*!	3%	0	3%	-2%	1%
CC(=O)NC1C(=O)N(CCN2CCOCC2)c2ccc(C)cc21 (centres undefined)	/	3%	-1	-1%	-10%	0%
O=C(O)C1Nc2c(Cl)cc(Cl)c(Cl)c2C2C=CCC12 (centres undefined)	3.2µM*	/	-1	-2%	/	0%
CC(=O)c1cccc(NC(=S)NC(=O)c2ccc(Br)cc2)c1	-25%	?	-40*	-2%	-3%	?
Cc1cc(NC(=O)NCC(c2ccco2)N2CCCCC2)no1 (centres undefined)	1%	/	/	/	/	/
CCN(CC)CCn1c2ccccc2c2nc3ccccc3nc21	?	9%	0	0%	-23%	-1%
Cc1ccc(F)cc1NC(=O)c1nc2ccccc2nc1N1CCOCC1	-3%	/	/	/	/	/
CC(Oc1ccccc1)C(=O)N1CCN=C1SCc1ccccc1 (centres undefined)	-13%	13%	-42*	2%	?	0%
COc1ccccc1NC(=O)Cc1nc(CCl)cs1	40µM*	-4%	-1	3%	0%	-1%
NCCc1cccc(CN2CCC(Oc3cccc(F)c3)CC2)c1	-5%	/	/	/	/	/

Compound activity (PubChem BioAssay)
